This is part of a sample that, as a whole, favours compounds with a hit. Of some 79,000 tested, about 15% had one in any assay. Values without a mark were called inactive. Activity calls are given as the source filed them. No stated cut-off is given here; in the data, active means growth inhibition above about 70%; inactive means the rest.

A short description of the assay: NCI Yeast Anticancer Drug Screen. Data for the mec2-1 strain (AID 157). The following applies: S. cerevisiae mec2-1 strain, hits give high values. The procedure: Growth inhibition of yeast strains with defined genetic alterations is measured as a screen for potential anti-cancer activity. Selected strains with alterations in DNA damage repair or cell cycle control were exposed to compounds and growth inhibition was measured relative to vehicle treated controls. The strain used in this assay is mec2-1

Setting [1] is: at 5.0 µM (retest, dose inferred, filed as 0.5).
[2] abbreviates: at 50.0 µM (retest, dose inferred, filed as 5.0).

Turning to `O=S(=O)(c1ccc2c(c1)CCCN2)N1CCC[C@H]2CCCC[C@@H]21`, the growth inhibition by setting is: under setting [1], -2%; under setting [2], 96% (active); (at 50.0 µM) 96.8% (active).

Regarding `O=S(=O)(/C=C/c1cccnc1)/C=C/c1cccnc1`, the growth inhibition is, setting by setting: under setting [1], 0%; under setting [2], -3%; (at 50.0 µM) -1.65%.

With `NCC(O)CSc1ccc(Cl)c(Cl)c1` (configuration not stated), the growth inhibition under setting [1] was -2%, the growth inhibition under setting [2] was -4% and the growth inhibition (at 50.0 µM) was 14.2%.

For the compound `Cc1ccc(COCO)c(O)c1`, the growth inhibition under setting [1] is 0%, the growth inhibition under setting [2] was 2% and the growth inhibition (at 50.0 µM) is 35.8%.

On to `C[n+]1c2ccccc2cc2[nH]c3ccccc3c21`, for which the growth inhibition by setting is: under setting [1], 86% (active); under setting [2], 96% (active); (at 50.0 µM) 78.6% (active).

For `CC(c1ccc2ccccc2c1)c1c(F)cccc1C(=O)O` (configuration not stated), the growth inhibition is 0% under setting [1], 54% under setting [2] and 98.3% (active) (at 50.0 µM).

For the compound `O=C(O)c1ccccc1C(c1ccccc1)c1ccccc1`, the growth inhibition is -8% under setting [1], 44% under setting [2] and 65.2% (at 50.0 µM).

Consider `c1ccc(NNc2ccc3ccccc3n2)cc1`, for which the growth inhibition is -21% under setting [1], 2% under setting [2] and 44.6% (at 50.0 µM).

`c1ccc(OCCCOc2ccccc2)cc1`: the growth inhibition under setting [1] was -1%, the growth inhibition under setting [2] was -4% and the growth inhibition (at 50.0 µM) was 10.8%.

As for `O=c1[nH]c(C(F)(F)F)c(F)c(=O)[nH]1`, the growth inhibition under setting [1] was 3%, the growth inhibition under setting [2] is 1% and the growth inhibition (at 50.0 µM) is 93.5% (active).

Take `[C-]#[N+]C(C)(c1ccccc1)c1ccccc1`: the growth inhibition is, setting by setting: under setting [1], -34%; under setting [2], 47%; (at 50.0 µM) 93.2% (active).

Turning to `CC(C)=CCc1c2c(c(O)c3c(=O)c(-c4ccc(O)cc4O)coc13)C=CC(C)(C)O2`, the growth inhibition under setting [1] is -13%, the growth inhibition under setting [2] was 97% (active) and the growth inhibition (at 50.0 µM) is 86% (active).

For the compound `Cc1c[nH]c2nc(C)n(-c3ccccc3)c(=N)c12`, the growth inhibition is, setting by setting: under setting [1], 1%; under setting [2], -3%; (at 50.0 µM) 16.5%.

Consider `O=C1c2c(F)c(F)c(F)c(F)c2SC2=NCCN12`, for which the growth inhibition was -4% under setting [1], 98% (active) under setting [2] and 80.4% (active) (at 50.0 µM).

The values above are taken from PubChem BioAssay (NCI).
